Only some compounds are listed: those with a hit (about 3.9% of all), similar ones and a draw of the others.
TRAIL sens C8: caspase-8 TRAIL sensitization; NB7+C8 cells + TRAIL, ATPlite viability luminescence; inhibition (viability loss, TRAIL sensitization), % at 10 µM; 1% of 360,000 active; AID 624354;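 active means compounds causing at least 50% loss of cell viability in the single-dose screen, relative to plate controls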
HIF-2a block: blocks HIF-2a reporter activity; 0.72% of 360,000 active; AID 624352; inhibition, % at 18.8 µM; 786-0 RCC cells HIF-2a reporter, luciferase luminescence, overnight;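 active means inhibition of the luminescence signal of 40% or more relative to plate controls, in a single-dose primary screen at 18.75 µM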
TROY NFkB inh: TROY signaling inhibition. Q293 LMP1-TROYcd NF-kB luciferase reporter, 4 h. inhibition, % at 10 µM. 0.98% of 360,000 active. AID 1347056;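 active means compounds whose plate-normalised and pattern-corrected inhibition of the luciferase reporter signal at the single screening dose is 50% or more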
HSP90 refold inh: HSP90 refolding inhibition in rabbit reticulocyte lysate; 0.91% of 290,000 active; inhibition, % at 5.6 µM; AID 1789; luciferase refolding luminescence, 3 h;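 active means inhibition above the screen-wide mean plus 3 SD, computed separately per campaign, cut at about 16% in these data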;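 further: inhibitors lower the luminescence because luciferase stays unfolded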
TWEAK-Fn14 inh: blocks TWEAK-Fn14 interaction in a reporter cell assay | TWEAK-stimulated Fn14 reporter cells, luciferase luminescence, 8 h | 2% of 360,000 active | inhibition, % at 10 µM; in the data active means inhibition above about 50%
aSyn 5UTR inh: MLPCN primary screen, SNCA 5' untranslated region | alpha-synuclein 5'UTR reporter, inhibitor activity | inhibition, % (tested at 7.5 µM) | 0.82% of 300,000 active | AID 1813; in the data active means inhibition above about 60%;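 further: H4 neuroglioblastoma cells stably carrying SNCA 5'UTR luciferase fusion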
Mdm2 MdmX conf: Mdm2/MdmX (human) interaction inhibition, confirmed | shares compounds with HIF-2a block | SaOS-2 split-luciferase Mdm2/MdmX complementation, luminescence | inhibition, % at 8 µM | 99% of 740 active;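 active means mean inhibition of the luminescence signal across two replicates at or above 26 percent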
Target sequence (O15151 whole entry, looked up): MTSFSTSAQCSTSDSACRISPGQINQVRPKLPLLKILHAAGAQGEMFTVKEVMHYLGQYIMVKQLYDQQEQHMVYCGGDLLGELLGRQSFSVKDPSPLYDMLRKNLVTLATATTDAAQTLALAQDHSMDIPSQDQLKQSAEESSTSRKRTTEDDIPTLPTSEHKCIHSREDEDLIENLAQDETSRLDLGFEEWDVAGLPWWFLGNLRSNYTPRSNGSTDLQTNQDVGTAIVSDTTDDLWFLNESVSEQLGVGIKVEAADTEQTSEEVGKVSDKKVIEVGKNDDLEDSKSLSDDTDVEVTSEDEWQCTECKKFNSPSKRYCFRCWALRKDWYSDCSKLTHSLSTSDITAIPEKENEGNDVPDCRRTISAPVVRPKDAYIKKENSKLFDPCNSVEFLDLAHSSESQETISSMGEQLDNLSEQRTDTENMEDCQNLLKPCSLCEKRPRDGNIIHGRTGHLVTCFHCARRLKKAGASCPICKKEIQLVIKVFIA
Target sequence (Q00987 whole entry, looked up): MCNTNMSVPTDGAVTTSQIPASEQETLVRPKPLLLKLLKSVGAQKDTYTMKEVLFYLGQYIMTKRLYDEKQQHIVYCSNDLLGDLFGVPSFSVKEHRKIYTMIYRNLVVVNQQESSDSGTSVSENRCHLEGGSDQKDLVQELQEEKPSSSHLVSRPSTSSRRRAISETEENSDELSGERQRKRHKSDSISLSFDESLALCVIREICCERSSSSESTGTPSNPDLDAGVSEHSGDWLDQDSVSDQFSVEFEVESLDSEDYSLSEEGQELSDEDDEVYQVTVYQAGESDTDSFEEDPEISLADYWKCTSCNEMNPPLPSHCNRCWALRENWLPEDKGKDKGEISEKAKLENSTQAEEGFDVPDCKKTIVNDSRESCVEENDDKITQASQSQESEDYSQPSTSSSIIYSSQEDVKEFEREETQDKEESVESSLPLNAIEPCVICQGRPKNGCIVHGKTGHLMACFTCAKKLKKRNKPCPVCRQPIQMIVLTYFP
HIF-2a conf: HIF-2a inhibition, single concentration confirmation. shares compounds with HIF-2a block. 56% of 1,800 active. 786-0 RCC cells, HIF-2a luciferase reporter luminescence, overnight. inhibition, % at 18.8 µM;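 active means mean inhibition across four replicates of at least 40 percent at the single tested concentration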
HIF-1a counter: HIF-1a inhibition counter-screen for HIF-2a hits. inhibition, % at 18.8 µM. MiaPaCa-2 HIF-1a luciferase reporter, desferoxamine, overnight. shares compounds with HIF-2a block. 72% of 1,800 active. AID 651589;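 active means mean inhibition of the reporter signal across four replicates at the single tested dose of 50% or more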
Hits are given with their value; – = inactive; ? = inconclusive; · = no result shown; ! = not active in a repeat.

SMILES	TRAIL sens C8	HIF-2a block	TROY NFkB inh	HSP90 refold inh	TWEAK-Fn14 inh	aSyn 5UTR inh	HIF-2a conf	HIF-1a counter	others
CCNC(=O)C1(C)CCN(C(=O)c2ccc(OC)cc2OC)C1 (stereo not drawn)	–	–	–	·	–	·	·	·
O=C(NCc1nc2ccccc2[nH]1)C1=C[C@@H](c2ccc(Br)cc2)C[C@@H](OCc2ccc(CO)cc2)O1	–	–	–	–	–	–	·	·
O=C(CC[C@H]1O[C@@H](n2cnc3c(NC(=O)c4ccccc4)ncnc32)[C@H](O)[C@@H]1O)NCc1ccc(OC(F)(F)F)cc1	–	–	–	·	–	·	·	·
Cc1ccc(CS(=O)(=O)c2ncc(Cl)c(C(=O)Nc3ccc(OC(F)F)cc3)n2)cc1	87.9	92.7	78.8	–	82.6	?	·	·	Mdm2 MdmX conf=103.2
O=S(=O)(c1cccs1)N1CCCCC1	–	–	–	·	–	·	·	·
COc1ccccc1C1CC(=O)Oc2ccc(C(C)(C)C)cc21 (stereo not drawn)	–	–	–	·	–	·	·	·
CSCCC(NC(=O)c1ccccc1)C(=O)OCC(=O)NCc1ccco1 (stereo not drawn)	–	–	–	·	–	·	·	·
CCC1CCC2(CC1)NNC(=S)NN2	–	55	–	–	–	–	69	87
CC(=O)C1=CCC(c2ccc(C)cc2)N(S(=O)(=O)c2ccc(Cl)cc2)C1 (stereo not drawn)	–	–	–	·	–	·	·	·
CCCn1ncc(CN2CCC(CO)(CC3CCCCO3)CC2)c1C (stereo not drawn)	–	40	–	–	–	–	–	–
CCSc1ccccc1C(=O)N1CCCC1	–	–	–	–	–	–	·	·
O=C(CCN1C(=O)/C(=C/c2ccccc2)SC1=S)NCCc1ccc(O)cc1	–	–	–	–	–	–	·	·	Mdm2 MdmX conf=102
CCCCCCCCCn1c2c(c(=N)c3c1CCC3)CCC2	76.9	–	51.5	–	–	85.7	·	·	Mdm2 MdmX conf=101.5
Cc1ccc2nc(SCC(=O)N3CCOCC3)[nH]c2c1	–	–	–	–	–	–	·	·
COc1ccc(CCNC(=O)c2ccc3c(c2)OCCO3)cc1	–	–	–	–	–	–	·	·
N#C/C(=C\c1ccccn1)c1ccccn1	–	–	–	–	–	–	·	·
O=C(Cn1ncc(Cl)c(Cl)c1=O)N1CCOCC1	–	83.9	–	–	80.7	–	–	105.5
COc1ccc(OC)c(Nc2c3ccccc3nc3ccccc23)c1	–	–	–	–	–	–	·	·
CCCNC(=O)Nc1ccc2c(c1)OC[C@H](C)N(C(=O)C1CCCCC1)C[C@@H](C)[C@H](OC)CN(C)C2=O	–	–	·	·	·	·	·	·
Cn1c(=O)[nH]c(=O)c2[nH]c(N(Cc3ccccc3)Cc3ccccc3)nc21	–	41	–	–	–	·	–	–
COc1ccc(N(C)S(=O)(=O)c2cccc(C(=O)OCC(=O)N(C)c3ccccc3)c2)cc1	–	–	–	·	–	·	·	·
CCC[C@@H](CNC)NC[C@H](Cc1ccccc1)NCCCCc1ccccc1	–	–	–	–	–	–	·	·	Mdm2 MdmX conf=103
CC(=O)Nc1ccc(Sc2ccc([N+](=O)[O-])o2)cc1	–	91	–	·	95	·	94	103
Cc1cc(C(=O)N/N=C/C=C/c2ccccc2)n[nH]1	–	–	–	–	–	–	·	·
Fc1ccc(Sc2nc(-c3ccccc3)nnc2C(F)(F)F)cc1	–	85	–	–	–	–	–	89
CCCCCCCCNCCS(=O)(=O)NCCCCCCCC	–	51.1	–	·	–	·	–	105.5
Cc1cc(C)c(C)c(S(=O)(=O)ON2C(=O)c3ccccc3C2=O)c1C	–	56.4	–	–	–	–	50.1	–
COc1ccc2cc1Oc1ccc(cc1)C[C@H]1c3cc(c(OC)cc3CCN1C)Oc1c(OC)c(OC)cc3c1[C@H](C2)N(C)CC3	–	–	–	·	–	–	·	·	Mdm2 MdmX conf=102
CCC(=O)Nc1nc(-c2ccc3c(c2)OCCO3)cs1	–	–	–	–	–	–	·	·
